Holding throughout (parameters): scale not given: direction of the effect not stated beside the values
Experiment [1] addresses Protein translocase subunit SecA (Escherichia coli (strain K12)) (UniProt P10408). As to the kind of experiment: Assay to Identify E. coli SecA ATPase Inhibitors. The conditions noted are these: 30 µM. In kind it is functional.
Experiment [2] has as its target T1, Ubiquitin-activating enzyme e1, putative (Leishmania donovani (strain BPK282A1)) (UniProt E9BSI1).
T1 sequence (whole entry): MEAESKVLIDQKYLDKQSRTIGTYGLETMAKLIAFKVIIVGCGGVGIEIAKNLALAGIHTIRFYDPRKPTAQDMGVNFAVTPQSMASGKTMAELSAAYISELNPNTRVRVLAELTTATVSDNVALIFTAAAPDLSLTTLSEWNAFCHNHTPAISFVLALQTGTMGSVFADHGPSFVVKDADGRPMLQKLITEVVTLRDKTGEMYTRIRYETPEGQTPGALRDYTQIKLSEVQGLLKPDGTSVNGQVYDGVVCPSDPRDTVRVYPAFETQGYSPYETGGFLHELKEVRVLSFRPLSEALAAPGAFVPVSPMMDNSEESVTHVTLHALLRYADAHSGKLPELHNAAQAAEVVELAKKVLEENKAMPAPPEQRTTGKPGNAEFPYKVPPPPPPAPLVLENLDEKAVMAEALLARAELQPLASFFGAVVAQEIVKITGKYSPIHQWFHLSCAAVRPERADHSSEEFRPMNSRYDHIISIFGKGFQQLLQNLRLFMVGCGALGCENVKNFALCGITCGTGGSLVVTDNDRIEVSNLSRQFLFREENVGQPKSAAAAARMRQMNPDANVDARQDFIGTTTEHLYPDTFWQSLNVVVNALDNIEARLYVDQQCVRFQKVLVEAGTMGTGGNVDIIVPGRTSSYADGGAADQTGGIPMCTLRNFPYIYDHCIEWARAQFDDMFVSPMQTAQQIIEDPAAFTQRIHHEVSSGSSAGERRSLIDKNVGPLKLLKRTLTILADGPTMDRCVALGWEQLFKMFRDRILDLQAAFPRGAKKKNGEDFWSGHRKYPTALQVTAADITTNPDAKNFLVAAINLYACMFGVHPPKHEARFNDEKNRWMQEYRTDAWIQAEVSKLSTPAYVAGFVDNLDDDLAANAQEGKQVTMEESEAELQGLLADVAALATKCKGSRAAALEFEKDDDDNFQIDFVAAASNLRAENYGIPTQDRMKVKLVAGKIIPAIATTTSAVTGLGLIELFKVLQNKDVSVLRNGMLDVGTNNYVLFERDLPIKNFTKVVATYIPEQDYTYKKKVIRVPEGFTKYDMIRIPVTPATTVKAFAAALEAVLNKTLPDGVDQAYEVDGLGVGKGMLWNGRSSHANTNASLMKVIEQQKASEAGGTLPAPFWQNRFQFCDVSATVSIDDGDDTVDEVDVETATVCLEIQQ
The experiment is described as follows: Leishmania donovani Ubiquitin Activating Enzyme (LdE1). Format: functional. Conditions: 30 µM.

The target of experiment [3] is AMP-activated protein kinase, AMPK (Homo sapiens) (UniProt P54646+O43741+P54619+Q9UGJ0+Q9Y478+Q13131+Q9UGI9). As to the kind of experiment: AMP-dependent Kinase enzyme assay. An in vitro enzyme assay that detects ADP turnover that is directly proportional to AMPK activity. This uses naive AMPK that is activated during the assay with MK-8722. In kind it is functional. Conditions: 30 µM.

Experiment [4] addresses Sialic acid-binding Ig-like lectin 9 (Homo sapiens) (UniProt Q9Y336). As to the kind of experiment: Hs-Siglec9 ALPHAscreen SOP 20170721. The conditions noted are these: 10 µM. (In general: Bead proximity is the source of the signal in Alpha formats.)
For another experiment, the system named is Trypanosoma cruzi. As to the kind of experiment: Trypanosoma cruzi phosphomannomutase and mannose-1-phosphate guanylyltransferase assay. In kind it is functional. Conditions: 10 µM.
Experiment [5] concerns the target T2, Arginase-2, mitochondrial (Homo sapiens) (UniProt P78540).
T2 sequence (whole entry): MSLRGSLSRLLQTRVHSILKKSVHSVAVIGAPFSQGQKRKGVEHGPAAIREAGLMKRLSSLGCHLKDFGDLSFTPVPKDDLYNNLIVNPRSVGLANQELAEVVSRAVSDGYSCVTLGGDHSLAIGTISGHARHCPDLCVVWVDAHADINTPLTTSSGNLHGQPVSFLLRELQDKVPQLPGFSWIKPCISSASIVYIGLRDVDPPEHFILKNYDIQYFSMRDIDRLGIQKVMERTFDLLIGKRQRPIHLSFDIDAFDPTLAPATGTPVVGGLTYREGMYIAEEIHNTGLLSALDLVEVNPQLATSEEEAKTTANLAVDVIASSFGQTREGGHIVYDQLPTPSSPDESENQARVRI
As to the kind of experiment: in vitro enzyme assay to detect the production of urea directly proportional to the activity of Arginase II. Note: in the data most compounds retested in dose-response had high values. In kind it is functional. The conditions noted are these: 33.3 µM.

Experiment [6] addresses T3, Proteasome subunit beta (Trypanosoma cruzi) (UniProt O96673).
T3 sequence (whole entry): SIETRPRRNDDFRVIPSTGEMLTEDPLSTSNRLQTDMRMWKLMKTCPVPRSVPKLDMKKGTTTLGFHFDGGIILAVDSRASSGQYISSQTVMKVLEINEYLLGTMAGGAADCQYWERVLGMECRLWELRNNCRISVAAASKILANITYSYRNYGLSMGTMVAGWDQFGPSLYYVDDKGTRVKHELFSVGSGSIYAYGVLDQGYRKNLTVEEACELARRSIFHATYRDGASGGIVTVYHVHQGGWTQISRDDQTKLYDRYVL
The experiment is described as follows: Trypanosoma cruzi proteasome chymotrypsin-like activity (TcProtChymo) assay. Note: in the data most compounds retested in dose-response had high values. In kind it is functional. The conditions noted are these: 9.37 µM.

For the next experiment, the species on record is Homo sapiens. The experiment is described as follows: To identify inhibition of the IFN signalling (Jak-Stat) pathway via expression of an eGFP reporter gene under the control of an IFN-stimulated response element (ISRE) containing MxA promoter. The conditions noted are these: 30 µM. In kind it is functional.
The target in experiment [7] is T4, Tyrosyl-tRNA synthetase, putative (Trypanosoma cruzi (strain CL Brener)) (UniProt Q4DSP6).
T4 sequence (whole entry): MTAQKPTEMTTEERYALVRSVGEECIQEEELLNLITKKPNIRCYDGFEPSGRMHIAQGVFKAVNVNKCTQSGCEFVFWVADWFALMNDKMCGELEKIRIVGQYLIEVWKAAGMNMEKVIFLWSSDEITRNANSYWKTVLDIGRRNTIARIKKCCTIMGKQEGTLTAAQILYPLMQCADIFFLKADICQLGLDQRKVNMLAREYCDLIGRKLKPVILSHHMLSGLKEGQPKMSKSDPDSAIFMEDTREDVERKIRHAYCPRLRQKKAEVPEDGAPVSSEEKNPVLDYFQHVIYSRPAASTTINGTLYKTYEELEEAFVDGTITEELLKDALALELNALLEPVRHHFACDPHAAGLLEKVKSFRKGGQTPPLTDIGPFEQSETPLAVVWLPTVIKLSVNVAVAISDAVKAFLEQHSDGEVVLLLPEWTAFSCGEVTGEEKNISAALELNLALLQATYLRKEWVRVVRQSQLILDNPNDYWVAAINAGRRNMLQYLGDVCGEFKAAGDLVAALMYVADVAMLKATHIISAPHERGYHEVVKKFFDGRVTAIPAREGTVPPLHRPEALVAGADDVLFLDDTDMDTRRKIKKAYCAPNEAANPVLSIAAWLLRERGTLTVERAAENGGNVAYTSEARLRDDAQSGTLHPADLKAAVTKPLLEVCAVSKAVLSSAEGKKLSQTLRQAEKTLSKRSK
The experiment is described as follows: Trypanosoma cruzi tyrosyl tRNA synthetase (TcYRS) _High Tyrosine SOP. Note: in the data most compounds retested in dose-response had high values. Conditions: 30 µM. In kind it is functional.

For experiment [8], the target named is T4, Tyrosyl-tRNA synthetase, putative (Trypanosoma cruzi (strain CL Brener)). The experiment is described as follows: Trypanosoma cruzi tyrosyl tRNA synthetase (TcYRS) SOP. The conditions noted are these: 30 µM. In kind it is functional.
Experiment [9] has as its target Chromo domain-containing protein 1 (Saccharomyces cerevisiae (strain ATCC 204508 / S288c) (Baker's yeast)) (UniProt P32657). As to the kind of experiment: ScCHD-1 Enzyme Inhibition Assay. Note: in the data most compounds retested in dose-response had high values. Format: functional. The conditions noted are these: 30 µM.

Molecules are shown by their SMILES. For some of these results: Entries with a potency or affinity are not part of this list.

Sialic acid-binding Ig-like lectin 9 (Homo sapiens), sequence (Q9Y336 whole entry): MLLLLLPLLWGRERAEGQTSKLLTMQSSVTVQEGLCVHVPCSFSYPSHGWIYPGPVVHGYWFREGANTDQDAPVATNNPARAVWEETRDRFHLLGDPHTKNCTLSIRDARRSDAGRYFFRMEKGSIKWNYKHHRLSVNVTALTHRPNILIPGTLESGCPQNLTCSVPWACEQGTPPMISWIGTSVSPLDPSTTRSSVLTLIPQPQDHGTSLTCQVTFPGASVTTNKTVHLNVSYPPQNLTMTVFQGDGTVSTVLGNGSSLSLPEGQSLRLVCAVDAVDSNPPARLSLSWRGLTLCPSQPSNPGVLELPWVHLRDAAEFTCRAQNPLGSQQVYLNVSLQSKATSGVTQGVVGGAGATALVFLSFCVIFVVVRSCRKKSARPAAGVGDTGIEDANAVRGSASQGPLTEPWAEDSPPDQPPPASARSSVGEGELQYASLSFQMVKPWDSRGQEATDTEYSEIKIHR
Protein translocase subunit SecA (Escherichia coli (strain K12)), sequence (P10408 whole entry): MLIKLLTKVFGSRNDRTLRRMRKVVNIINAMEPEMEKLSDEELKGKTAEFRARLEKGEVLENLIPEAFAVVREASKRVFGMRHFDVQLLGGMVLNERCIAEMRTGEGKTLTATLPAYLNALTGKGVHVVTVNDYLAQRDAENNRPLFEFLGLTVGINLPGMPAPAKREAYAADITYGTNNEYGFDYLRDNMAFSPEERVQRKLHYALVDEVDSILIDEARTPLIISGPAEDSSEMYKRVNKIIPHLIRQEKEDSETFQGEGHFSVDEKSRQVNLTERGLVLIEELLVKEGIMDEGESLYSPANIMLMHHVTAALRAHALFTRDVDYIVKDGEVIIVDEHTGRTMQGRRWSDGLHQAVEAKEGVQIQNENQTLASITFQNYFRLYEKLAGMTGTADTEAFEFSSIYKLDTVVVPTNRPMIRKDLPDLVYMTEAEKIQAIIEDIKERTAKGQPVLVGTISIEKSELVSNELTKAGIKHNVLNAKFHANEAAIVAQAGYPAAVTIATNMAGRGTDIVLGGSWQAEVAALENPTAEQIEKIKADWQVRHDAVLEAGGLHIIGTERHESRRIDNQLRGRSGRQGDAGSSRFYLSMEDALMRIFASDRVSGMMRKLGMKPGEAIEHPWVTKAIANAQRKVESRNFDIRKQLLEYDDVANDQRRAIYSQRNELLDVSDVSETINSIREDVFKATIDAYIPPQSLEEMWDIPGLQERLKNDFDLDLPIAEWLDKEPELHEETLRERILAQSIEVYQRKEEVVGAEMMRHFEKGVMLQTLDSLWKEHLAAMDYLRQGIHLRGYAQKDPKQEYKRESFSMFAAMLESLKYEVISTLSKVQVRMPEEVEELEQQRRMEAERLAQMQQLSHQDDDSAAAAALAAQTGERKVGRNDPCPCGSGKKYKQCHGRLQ
Chromo domain-containing protein 1 (Saccharomyces cerevisiae (strain ATCC 204508 / S288c) (Baker's yeast)), sequence (P32657 whole entry, the tested form may be a part): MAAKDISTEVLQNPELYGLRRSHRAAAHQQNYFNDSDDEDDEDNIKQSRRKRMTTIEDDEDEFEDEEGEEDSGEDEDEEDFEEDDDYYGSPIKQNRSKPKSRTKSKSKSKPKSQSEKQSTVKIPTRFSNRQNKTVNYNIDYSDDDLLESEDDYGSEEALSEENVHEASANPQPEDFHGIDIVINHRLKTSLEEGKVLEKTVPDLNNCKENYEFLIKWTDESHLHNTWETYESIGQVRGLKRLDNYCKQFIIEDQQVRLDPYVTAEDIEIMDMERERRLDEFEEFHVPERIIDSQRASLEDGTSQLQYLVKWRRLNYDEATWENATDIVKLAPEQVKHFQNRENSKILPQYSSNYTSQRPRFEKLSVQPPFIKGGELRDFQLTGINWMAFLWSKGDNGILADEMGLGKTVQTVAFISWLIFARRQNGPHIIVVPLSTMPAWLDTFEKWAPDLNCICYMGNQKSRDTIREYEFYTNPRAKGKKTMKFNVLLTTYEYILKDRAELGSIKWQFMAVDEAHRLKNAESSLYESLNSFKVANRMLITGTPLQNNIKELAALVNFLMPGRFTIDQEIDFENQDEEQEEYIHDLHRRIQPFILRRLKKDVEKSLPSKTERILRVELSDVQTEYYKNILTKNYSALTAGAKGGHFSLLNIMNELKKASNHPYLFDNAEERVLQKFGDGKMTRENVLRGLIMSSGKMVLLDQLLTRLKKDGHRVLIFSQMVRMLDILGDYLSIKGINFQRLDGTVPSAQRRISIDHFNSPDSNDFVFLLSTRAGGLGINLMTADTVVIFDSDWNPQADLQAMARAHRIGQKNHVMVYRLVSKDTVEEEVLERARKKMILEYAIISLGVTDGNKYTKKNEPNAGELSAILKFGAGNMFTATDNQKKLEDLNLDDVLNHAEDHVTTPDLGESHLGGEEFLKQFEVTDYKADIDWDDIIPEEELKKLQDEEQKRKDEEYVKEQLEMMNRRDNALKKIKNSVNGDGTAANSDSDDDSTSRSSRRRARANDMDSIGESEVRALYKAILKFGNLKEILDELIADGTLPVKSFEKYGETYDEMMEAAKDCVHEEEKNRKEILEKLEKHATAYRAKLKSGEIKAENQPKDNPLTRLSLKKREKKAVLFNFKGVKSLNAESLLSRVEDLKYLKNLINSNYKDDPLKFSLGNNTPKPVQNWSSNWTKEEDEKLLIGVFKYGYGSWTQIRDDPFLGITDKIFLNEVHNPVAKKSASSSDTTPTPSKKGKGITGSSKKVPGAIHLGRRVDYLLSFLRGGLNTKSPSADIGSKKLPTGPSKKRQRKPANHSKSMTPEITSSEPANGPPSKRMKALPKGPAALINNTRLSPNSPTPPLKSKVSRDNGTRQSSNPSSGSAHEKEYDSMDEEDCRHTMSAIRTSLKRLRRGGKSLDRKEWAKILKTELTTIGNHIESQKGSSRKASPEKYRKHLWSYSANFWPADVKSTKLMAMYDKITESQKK

Turning to `Cc1cc2c(=O)n3c(nc2s1)CCN(Cc1cnn(C)c1C)CC3`, the Percent Effect in [1] is -4.39%; in experiment [2] it was 9.46%; in [3], 12.6%; in experiment [4], -0.402%; in the experiment with Trypanosoma cruzi, -4.74%; in experiment [5], 2.09%. For the same molecule, the Percent Effect in experiment [6] is 8.58%; in the experiment filed under Homo sapiens, 7.67%; in experiment [7], 5.38%; in experiment [8], 9.09%; in experiment [9] it was -8.69%.
In the case of `Cc1nn(C)c(C)c1C1CCCN1Cc1nc(C)c2ccccc2n1` (stereo unspecified), the Percent Effect in experiment [1] was -3.55%; in experiment [2] it was 3.8%; in [3] it was 1.88%; in experiment [4], -0.0747%; in the experiment with Trypanosoma cruzi, 1.74%; in experiment [5], 1.94%. In addition, the Percent Effect in experiment [6] was 2.06%; in the experiment listed under Homo sapiens, -6.74%; in experiment [7], 20.8%; in experiment [8], 25.3%; in [9], -22.5%.
For `CN(Cc1ccsc1)C(=O)Nc1ccc(S(=O)(=O)N(C)C)cc1`, the Percent Effect in [1] was -1.98%; in [2], 17.7%; in [3], -2.37%; in [4], -9.54%; with Trypanosoma cruzi, -1.79%; in experiment [5], -0.38%. In addition, the Percent Effect in experiment [6] was -0.0819%; in the experiment listed under Homo sapiens, -7.23%; in experiment [7] it was 6.4%; in experiment [8], 21.5%; in [9], -6.52%.
On to `Cc1cc(F)ccc1OC1(C(=O)O)CCN(Cc2ccncc2)CC1`, for which the Percent Effect in experiment [1] was -4.32%; in experiment [2], 16%; in experiment [3], -6.71%; in experiment [4] it was 19.8%; in the experiment on Trypanosoma cruzi it was 3.21%; in experiment [5], 13.5%. Besides, the Percent Effect is 11.7% in [6]; 10% in the experiment listed under Homo sapiens; 10.4% in experiment [7]; 21% in [8]; -4.33% in experiment [9].
With `Cc1noc(C)c1CN1CCc2nn(C(C)C)c(=O)cc2C1`, the Percent Effect is -9.42% in [1]; 13.2% in experiment [2]; -66% in experiment [3]; 20.3% in experiment [4]; 9.8% in the experiment with Trypanosoma cruzi; 5.04% in experiment [5]. In addition, the Percent Effect was 12.9% in [6]; -9.45% in the experiment filed under Homo sapiens; 5.42% in [7]; 16.1% in experiment [8]; -9.78% in experiment [9].
In the case of `COc1ccc(NC(=O)Cn2nc(C)c(C)cc2=O)cc1OC`, the Percent Effect is -0.134% in experiment [1]; 0% in experiment [2]; -0.466% in experiment [3]; 23.4% in experiment [4]; 5.79% in the experiment with Trypanosoma cruzi; 20.5% in experiment [5]. Also, the Percent Effect was 8.97% in experiment [6]; 2.79% in the experiment listed under Homo sapiens; 0.529% in experiment [7]; 9.76% in experiment [8]; -7.49% in experiment [9].
`Cc1cnn(CC(C)NCc2csc(-c3cnn(C)c3)n2)c1` (stereo unspecified): the Percent Effect in experiment [1] was -0.0815%; in [2] it was 19%; in experiment [3] it was -6.28%; in experiment [4], -4.12%; in the experiment with Trypanosoma cruzi, -4.41%; in experiment [5] it was 0.645%. Also, the Percent Effect in experiment [6] is 20.6%; in the experiment listed under Homo sapiens it was 14%; in experiment [7] it was 7.29%; in experiment [8], -10.1%; in [9] it was -26.4%.
Turning to `Cc1occc1C(=O)N1CCC2(CCC2NC(=O)c2ccn(C)c2)CC1` (stereo unspecified), the Percent Effect in experiment [1] is -5.67%; in experiment [2] it was 8.11%; in experiment [3] it was 3.15%; in experiment [4], -1.3%; in the experiment with Trypanosoma cruzi, 4.79%; in experiment [5] it was -3.5%. For the same molecule, the Percent Effect was 12% in experiment [6]; -2.79% in the experiment filed under Homo sapiens; 6.49% in experiment [7]; 15.4% in experiment [8]; 3.75% in experiment [9].
On to `CS(=O)(=O)CCC(=O)N1CCC2(CCCN(C3CCOCC3)C2=O)C1` (stereo unspecified), for which the Percent Effect in [1] was 0.12%; in experiment [2], 8.22%; in experiment [3] it was -3.26%; in experiment [4], 6.39%; in the experiment on Trypanosoma cruzi, 1.19%; in [5] it was -3.19%. Also, the Percent Effect in experiment [6] was 12.6%; in the experiment listed under Homo sapiens it was -2.62%; in [7], 6.25%; in experiment [8], 13.6%; in [9], -3.06%.
For the molecule `Cc1cc(C)n(CC2CN(Cc3cccc(C(N)=O)c3)CCO2)n1` (stereo unspecified), the Percent Effect in [1] was -2.43%; in [2] it was 16.2%; in [3], 8.27%; in [4], -0.119%; with Trypanosoma cruzi, 4.69%; in [5], 8.75%. The Percent Effect worked out at 20.7% in experiment [6]; 18.8% in the experiment listed under Homo sapiens; 7.92% in [7]; 20.7% in [8]; 97.6% in [9].
In the case of `CN(C)C(=O)N1CCN(C(=O)C(c2ccccc2F)N(C)C)CC1` (stereo unspecified), the Percent Effect is -3.25% in experiment [1]; 9.72% in experiment [2]; -8.74% in experiment [3]; 14.1% in experiment [4]; 6.71% in the experiment with Trypanosoma cruzi; 7.06% in [5]. The Percent Effect in [6] is 14%; in the experiment filed under Homo sapiens, -4.8%; in experiment [7], 4.21%; in [8], 7.69%; in experiment [9], -9.49%.

(Values after ChEMBL document CHEMBL3988442, “University of Dundee, Small-Polar-MMV Screening Library” (2021).)
